Laboratory results: ChEMBL document CHEMBL4296182, “CO-ADD screening of NIH NCI Diversity Set V”
For part of these data: Results with a measured potency or affinity are listed apart.

Tests used:
Staphylococcus aureus = test: Antibacterial activity against Staphylococcus aureus MRSA ATCC 43300 (CO-ADD:GP_020); MIC in CAMBH media using NBS plates, by Resazurin F(560/590); type: functional; conditions: Concentration 20 uM, ASSAY_TEST Inhibition of Bacterial Growth, detection method Resazurin, Fluorescence (ex560/em590), MEDIA CAMHB, plate type 384well, CORNING #3640, time 18 hr
Acinetobacter baumannii = test: Antibacterial activity against Acinetobacter baumannii ATCC 19606 (CO-ADD:GN_034); MIC in CAMBH media using NBS plates, by Resazurin F(560/590); type: functional; conditions: Concentration 20 uM, ASSAY_TEST Inhibition of Bacterial Growth, detection method Resazurin, Fluorescence (ex560/em590), MEDIA CAMHB, plate type 384well, CORNING #3640, time 18 hr
Escherichia coli = test: Antibacterial activity against Escherichia coli ATCC 25922 (CO-ADD:GN_001); MIC in CAMBH media using NBS plates, by Resazurin F(560/590); type: functional; conditions: Concentration 20 uM, ASSAY_TEST Inhibition of Bacterial Growth, detection method Resazurin, Fluorescence (ex560/em590), MEDIA CAMHB, plate type 384well, CORNING #3640, time 18 hr
Klebsiella pneumoniae = conditions: Concentration 20 uM; ASSAY_TEST Inhibition of Bacterial Growth; detection method Absorption (OD600); MEDIA CAMHB; plate type 384well; NBS; CORNING #3640; time 18 hr
Candida albicans = conditions: 20 µM
Cryptococcus neoformans = conditions: Concentration 20 uM; ASSAY_TEST Inhibition of Fungal Growth; detection method Resazurin; Absorption (OD600-OD570); plate type 384well; NBS; CORNING #3640

SMILES	Inhibition (Staphylococcus aureus) [%]	Inhibition (Acinetobacter baumannii) [%]	Inhibition (Escherichia coli) [%]	Inhibition (Klebsiella pneumoniae) [%]	Inhibition (Candida albicans) [%]	Inhibition (Cryptococcus neoformans) [%]
CNc1nc(SC)n(C)c(=O)c1N=O	10.57	-4.07	13.38	9.07	-3.41	-15.4
c1ccc(-n2ncc3cccnc32)cc1	6.65	-2.45	7.04	9.31	-0.36	-9.65
NNC(=O)c1nnsc1-c1csnn1	-28.09	0.78	-18.51	1.34	13.6	15.04
Cc1nc(N)nc(O)c1CCCNc1ccc(CCC2(CCl)OCCO2)cc1	17.48	2.84	11.06	8.53	1.57	3.7
O=C(Nc1ccccc1-c1ccccc1)C(=O)Nc1ccccc1-c1ccccc1	3.9	-8.51	-14.91	2.5	2.13	4.35
CCCc1cc(=O)oc2c3c(c4c(c12)OC(C)(C)C=C4)OC(C)[C@H](C)[C@@H]3O (some centres not stated)	12.64	-5.36	11.63	20.98	7.97	-3.22
CCC1=[N+]([O-])[N+]([O-])=C(c2ccccc2)/C1=N/O	10.92	10.01	-4.02	8.43	7.14	-1.35
CC(C)Cc1nnc(N)s1	5.28	-16.63	6.53	28.97	1.43	-13.23
O=C1OCC/C1=C\c1ccc2c(c1)OCO2	9.07	-7.38	9.99	4.4	3.83	0.17
Sc1ncnc2c1cnn2-c1ccccc1	-0.19	-10.1	15.12	7.13	16.7	30.67
ClCC(CNCc1ccccc1)c1ccccc1 (configuration not stated)	7.68	11.29	0.62	19.58	5.41	-7.48
FC(F)(F)c1cccc(OCC2CN=C(S)O2)c1 (configuration not stated)	8.92	11.68	-6.27	16.05	8.74	3.63
S=C(Nc1ccccc1)c1ccccn1	3.41	-5.82	1.02	19.37	25.9	-3.26
CCCOc1nc2c(c(=O)n(C)c(=O)n2C)n1C	17.4	10	3.82	-6.25	1.36	-4.51
CCOCCc1c(O)nc(SC)nc1O	-2.52	-10.74	0.79	7.34	2.01	-12.26
NC(=O)c1nc2c([nH]c1=O)CCCC2	15.95	-15.59	13.49	-0.68	-0.94	-4.35
COc1cc(OC)c2c(=O)cc(-c3cccnc3)oc2c1	13.2	11.57	-0.96	9.22	2.37	-8.93
O=c1oc(-c2ccccc2)c(-c2ccccc2)c2ccccc12	13.22	4.08	7.81	4.41	1.88	-4.28
Cc1c2cnccc2c(C)c2c1c1ccccc1n2CCOC(=O)c1ccccc1	-1.71	14.72	4.49	5.61	22.1	-19.42
Cn1c(SCc2ccccn2)nc2c1c(=O)[nH]c(=O)n2C	7.99	-7.81	13.96	9.58	0.41	-8.81
Cc1nccnc1Sc1ccccc1	3.9	-12.89	2.25	5.26	7.15	-6.77
Clc1nc2nc3n(c2nc1Cl)CCC3	9.08	6.51	0.57	2.17	3.01	-9.39
